Laboratory results as given in PubChem BioAssay AID1490 (National Center for Advancing Translational Sciences (NCATS), 2009).
The campaign covered roughly 310,000 compounds. About 11,000 (3.5%) were called active. Roughly 4% stayed inconclusive and do not appear here. The call rests on the fitted dose curve; in most records, active means well fitted inhibition curve with a large enough effect; inconclusive means small, poorly fitted or top-dose-only effect, or another doubt; inactive means no such curve, though single readings can be large or run the other way. The list comes from a sample in which actives are over-represented; it also holds similar structures and randomly drawn compounds.

Each compound was assayed against 4'-phosphopantetheinyl transferase ffp (Bacillus subtilis) (UniProt Q9F4F7) (assay: qHTS Assay for Inhibitors of Bacillus subtilis Sfp phosphopantetheinyl transferase (PPTase)). Conditions: Biochemical Sfp PPTase activity.
Outline: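 Sfp 15 nM + cpd, 15 min RT; start w/ rhodamine-CoA 5 uM, BHQ-2-YbbR 12.5 uM (final); 50 mM Hepes pH 7.6, 10 mM MgCl2, 0.01% NP-40, 0.01% BSA; read 525/598 nm at 0 and 30 min.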
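Further: the enzyme is Sfp with the accession as filed and its product quenches rhodamine fluorescence.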
Potency means the concentration at half of the fitted maximal effect.
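Wherever largest response in the series, negative = inhibition is given: 0% = enzyme reaction without inhibitor and -100% = no enzyme wells.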

Structure (SMILES) | largest response in the series, negative = inhibition | Potency
Cc1ccc(C)c(SCc2nc3sc(C(=O)O)c(C)c3c(=O)[nH]2)c1 | -17.2% (inactive) | 
COc1ccc(/C=C2\SC(=S)N(CCC(=O)Nc3ccccn3)C2=O)cc1OC | 11% (inactive) | 
CCOC(=O)Cc1csc(NC(=O)CSc2nc(C)cc(=O)[nH]2)n1 |  | 17.8 µM (active)
CN(CCC1CCOCC1)C(=O)CC1C(=O)NCCN1Cc1cccc(F)c1 (stereo not given) | 18.8% (inactive) | 
Nn1c(SCC(=O)Nc2nccs2)nncc1=O |  | 22.4 µM (active)
COc1ccc(OC)c([C@H](O)CNC(=O)CN)c1 | 4.71% (inactive) | 
O=C(CSc1nncs1)NC1CCCc2ccccc21 (stereo not given) | 15.6% (inactive) | 
Cc1cc(Cl)nc(NC(=O)Nc2cccc(Cl)c2)n1 | -3.29% (inactive) | 
CCOC(=O)N1CCN(S(=O)(=O)c2ccc(-n3cnnn3)cc2)CC1 | 6.31% (inactive) | 
Cn1c(SCC(=O)N2CCCc3ccccc32)nc2ccccc2c1=O | 0.535% (inactive) | 
C=CCn1c(SCC(=O)NCC2CCCO2)nc2sc(C)c(C)c2c1=O (stereo not given) | 13.7% (inactive) | 
COc1ccc(CNC(=O)C(c2ccc(O)cc2)N(Cc2ccco2)C(=O)c2snc(C(N)=O)c2N)cc1 (stereo not given) | 8.78% (inactive) | 
C/C=C/C=N/NC(=O)c1ccncc1 | -22.5% (inactive) | 
O=c1cc(O)nc(SCc2ccccc2Cl)[nH]1 | -17.3% (inactive) | 
CCOc1cccc(/C=N/NC(=S)NCCN2CCOCC2)c1O | 9.81% (inactive) | 
c1ccc(-c2ccccc2OCCN2CCCCC2)cc1 | -19% (inactive) | 
Cc1c(-c2cccc(Cl)c2)nc2ccccc2c1C(=O)OCC(=O)N(C)C1CCS(=O)(=O)C1 (stereo not given) | 1.32% (inactive) | 
COC(=O)c1ccc(CSc2ccccc2C)o1 | 17.7% (inactive) | 
CCOC(=O)C(C)n1cnc2c(nnn2-c2cccc(OC)c2)c1=O (stereo not given) | 30.5% (inactive) | 
COc1ccc2c(c1)O[C@@H](c1ccc3c(c1)OCO3)[C@H](OC(=O)NCCc1ccc(OC)c(OC)c1)C2=O | 6.18% (inactive) | 

Structure (SMILES) | largest response in the series, negative = inhibition | Potency
O=S(=O)(NC1CCCC1)c1ccc(-n2cnnn2)cc1 | 25.6% (inactive) | 
c1nnc2c3c4c(sc3ncn12)CCC4 | -1.58% (inactive) | 
Fc1ccccc1Cn1cnc(NC(=S)NCCc2ccccc2)n1 | -24.4% (inactive) | 
O=C(O)C1C2C=CC(C2)C1C(=O)N1CCN(CCO)CC1 (stereo not given) |  | 20 µM (active)
CCCCn1c(N)c(N(CCOC)C(=O)c2oc3ccc(OC)cc3c2C)c(=O)[nH]c1=O | 15.3% (inactive) | 
Cc1cccc(OP(=O)(Nc2c(C)n(C)n(-c3ccccc3)c2=O)Oc2cccc(C)c2)c1 | 2% (inactive) | 
COc1ccc(-c2nn(-c3ccccc3)cc2/C=C2/SC(=S)N(CCCC(=O)O)C2=O)c(C)c1 |  | 56.2 µM (active)
COCCCNCCOCCOc1ccc(Cl)cc1Br | 1.66% (inactive) | 
CC(C)CCNc1nc(N2CCCC2)c2c(c1C#N)CCN(C)C2 |  | 70.8 µM (active)
C=CCOc1cccc(CNCc2cccnc2)c1 | -13.5% (inactive) | 
N=c1c2c3c(sc2ncn1N)CCCC3 | 13.2% (inactive) | 
COc1cccc(S(=O)(=O)NCc2ccc(C(=O)NCc3ccccn3)cc2)c1 | 12.9% (inactive) | 
O=C(NC1CCCC1)C(c1ccco1)N(C(=O)c1csnn1)c1ccccc1 (stereo not given) | 19.9% (inactive) | 
C/C(CC1CC(C)(C)OC1=O)=N/Nc1nc(-c2ccccc2)cs1 (stereo not given) |  | 50.1 µM (active)
Cc1cc(=O)[nH]c(S)c1C#N |  | 2.24 µM (active)
COc1cccc(NC(=O)C(=O)c2cn(CC(=O)N3CCOCC3)c3ccccc23)c1 | 11.1% (inactive) | 
Fc1ccc(COc2cccc(-c3n[nH]c(=S)o3)c2)cc1 |  | 39.8 µM (active)
Cn1c(=O)n(Cc2ccco2)c(=N)c2c3c(sc21)CCCC3 | -9.41% (inactive) | 
N#Cc1ccsc1NC(=O)CN1CCCCC1 |  | 89.1 µM (active)
CSc1ccccc1OCc1cc(C(=O)N(C)CCc2c(C)n[nH]c2C)no1 | 0.222% (inactive) | 

Structure (SMILES) | largest response in the series, negative = inhibition | Potency
CCCc1nc2c(c(=O)c3ccccc3n2C)c(=O)n1-c1cc(C)cc(C)c1 | -11.4% (inactive) | 
O=S(=O)(NCCc1ccc(Cl)cc1)c1cccs1 | 7.54% (inactive) | 
CC(=O)NC(Cc1c[nH]c2ccccc12)C(=O)O (stereo not given) | 23% (inactive) | 
O=C(CSc1ncccn1)NCCc1ccccc1 | 18.5% (inactive) | 
CC(C)N(C(=O)Cn1cc(S(=O)(=O)CC(=O)N2CCOCC2)c2ccccc21)C(C)C | 4.5% (inactive) | 
CCCN1CC=C2C(C#N)=C(N)C(C#N)(C#N)C(c3cc(OC)ccc3OC)C2C1 (stereo not given) | -12.4% (inactive) | 
COc1ccc(-c2cc(C(=O)N3CCN(c4ccc(F)cc4)CC3)no2)cc1 | 8.09% (inactive) | 
COc1ccc(C(=O)NN2C(=O)C3C(c4ccccc4)C=CC(c4ccccc4)C3C2=O)cc1 (stereo not given) | 33.4% (inactive) | 
Cc1cc(NC(=O)c2ccco2)c(=O)n(Cc2c(F)cccc2Cl)c1 | -1.88% (inactive) | 
N#Cc1c(N2CCCCC2)nc(N)c2c(N)nc(SCC(=O)O)cc12 |  | 8.91 µM (active)
CCCCn1c(=S)[nH]c2ccccc2c1=O | 8.99% (inactive) | 
CCOc1cc(C)ccc1OCc1nnc(SCC(=O)Nc2cccc(C(=O)O)c2)n1-c1ccccc1 | 22.3% (inactive) | 
CCCCS(=O)(=O)N1C2=NC(C(=O)OC)=C(C(=O)OC)[C@@H]3N(Cc4ccccc4)c4ccccc4[C@]23C[C@H]1C(=O)OC | -16% (inactive) | 
CCOC(=O)c1c(NC(=O)/C=C/c2ccco2)sc(C)c1C | -8.04% (inactive) | 
O=[N+]([O-])c1ccccc1NCc1ccc(Cl)cc1 | -18.2% (inactive) | 
CC1CN(CCOc2ccccc2[N+](=O)[O-])CC(C)O1 (stereo not given) | -26.3% (inactive) | 
Cc1ccc(/C=C(\C#N)C(=O)Nc2cccc3ncccc23)o1 |  | 8.91 µM (active)
Nc1ccccc1SC(C[N+](=O)[O-])c1ccccc1 (stereo not given) |  | 7.94 µM (active)
C#CCC(C(=O)OC)(C(=O)OC)C(C[N+](=O)[O-])c1ccccc1 (stereo not given) | -5.44% (inactive) | 
S=C(NCc1ccco1)NCc1ccccc1Cl | 8.59% (inactive) | 
